# According to PubChem BioAssay AID1159580 (chemical genetic matrix, 2015):
# The campaign covered roughly 5,500 compounds. About 2,000 (36%) were called active. Not shown: some 18% with an inconclusive outcome. Some of the results follow. Values without a mark were called inactive. Cut-off read from the data, not from the text of the source: active = normalized growth mostly below about 0.91 (no sharp cut-off); inconclusive = no clear call, values can overlap the other calls; inactive = mostly above about 0.92.
# Experiment: chemical genetic growth profiling, strain panel (AID 1159580);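 note: tested at 20 µM; growth read once vehicle control cultures reached saturation at 30 °C; 1 = growth at the plate median or of vehicle wells; lower values mean less growth of the strain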
# Settings: S. cerevisiae deletion strains, growth OD
structure (smiles),measurement,setting,value
CN(C)c1nc(=S)ss1,normalized growth,"locus YAR019C, strain CDC15, active compounds read low",0.83 (active)
same,normalized growth,"locus YBL105C, strain PKC1, active compounds read low",0.91
same,normalized growth,"locus YBR135W, strain CKS1, active compounds read low",0.865 (active)
same,normalized growth,"locus YBR136W, strain MEC1, active compounds read low",0.883 (active)
same,normalized growth,"locus YBR160W, strain CDC28, active compounds read low",0.882 (active)
same,normalized growth,"locus YDL017W, strain CDC7, active compounds read low",0.896 (active)
same,normalized growth,"locus YDL028C, strain MPS1, active compounds read low",0.839 (active)
same,normalized growth,"locus YDL101C, strain DUN1, active compounds read low",0.937
same,normalized growth,"locus YDL108W, strain KIN28, active compounds read low",0.878 (active)
same,normalized growth,"locus YDL132W, strain cdc53, active compounds read low",0.687 (active)
same,normalized growth,"locus YDL214C, strain PRR2, active compounds read low",0.332 (active)
same,normalized growth,"locus YDR052C, strain DBF4, active compounds read low",0.886 (active)
same,normalized growth,"locus YDR054C, strain cdc34, active compounds read low",0.569 (active)
same,normalized growth,"locus YDR226W, strain ADK1, active compounds read low",0.865 (active)
same,normalized growth,"locus YDR477W, strain SNF1, active compounds read low",0.319 (active)
same,normalized growth,"locus YER123W, strain YCK3, active compounds read low",0.186 (active)
same,normalized growth,"locus YER133W, strain GLC7, active compounds read low",0.211 (active)
same,normalized growth,"locus YFL009W, strain cdc4, active compounds read low",0.732 (active)
same,normalized growth,"locus YFL029C, strain CAK1, active compounds read low",0.747 (active)
same,normalized growth,"locus YFR003C, strain YPI1, active compounds read low",0.905
same,normalized growth,"locus YFR019W, strain FAB1, active compounds read low",0.221 (active)
same,normalized growth,"locus YFR028C, strain CDC14, active compounds read low",0.894
same,normalized growth,"locus YGR040W, strain KSS1, active compounds read low",0.47 (active)
same,normalized growth,"locus YGR052W, strain FMP48, active compounds read low",0.349 (active)
same,normalized growth,"locus YGR092W, strain DBF2, active compounds read low",0.111 (active)
same,normalized growth,"locus YHR030C, strain SLT2, active compounds read low",0.576 (active)
same,normalized growth,"locus YHR079C, strain IRE1, active compounds read low",0.204 (active)
same,normalized growth,"locus YHR082C, strain KSP1, active compounds read low",0.464 (active)
same,normalized growth,"locus YHR205W, strain SCH9, active compounds read low",0.493 (active)
same,normalized growth,"locus YIL147C, strain SLN1, active compounds read low",0.825 (active)
same,normalized growth,"locus YJL095W, strain BCK1, active compounds read low",0.327 (active)
same,normalized growth,"locus YJL128C, strain PBS2, active compounds read low",0.876
same,normalized growth,"locus YJL157C, strain FAR1, active compounds read low",0.199 (active)
same,normalized growth,"locus YJR016C, strain ILV3, active compounds read low",0.715 (active)
same,normalized growth,"locus YJR066W, strain TOR1 (second series), active compounds read low",0.262 (active)
same,normalized growth,"locus YJR066W, strain TOR1, active compounds read low",0.324 (active)
same,normalized growth,"locus YKL048C, strain ELM1, active compounds read low",0.228 (active)
same,normalized growth,"locus YKL067W, strain YNK1, active compounds read low",0.197 (active)
same,normalized growth,"locus YKL101W, strain HSL1, active compounds read low",0.205 (active)
same,normalized growth,"locus YKL193C, strain SDS22, active compounds read low",0.84 (active)
same,normalized growth,"locus YKL203C, strain TOR2, active compounds read low",0.342 (active)
same,normalized growth,"locus YLR113W, strain HOG1, active compounds read low",0.351 (active)
same,normalized growth,"locus YLR133W, strain CKI1, active compounds read low",0.232 (active)
same,normalized growth,"locus YLR403W, strain SFP1, active compounds read low",0.116 (active)
same,normalized growth,"locus YML070W, strain DAK1, active compounds read low",0.199 (active)
same,normalized growth,"locus YMR001C, strain CDC5, active compounds read low",0.87 (active)
same,normalized growth,"locus YMR205C, strain PFK2 (second series), active compounds read low",0.229 (active)
same,normalized growth,"locus YMR277W, strain FCP1, active compounds read low",0.827 (active)
same,normalized growth,"locus YNL006W, strain LST8, active compounds read low",0.501 (active)
same,normalized growth,"locus YNL020C, strain ARK1, active compounds read low",0.189 (active)
same,normalized growth,"locus YNL161W, strain CBK1, active compounds read low",0.869 (active)
same,normalized growth,"locus YNL183C, strain NPR1, active compounds read low",0.341 (active)
same,normalized growth,"locus YNL207W, strain RIO2, active compounds read low",0.865 (active)
same,normalized growth,"locus YNL222W, strain SSU72, active compounds read low",0.861 (active)
same,normalized growth,"locus YNL307C, strain MCK1 (second series), active compounds read low",0.162 (active)
same,normalized growth,"locus YOL078W, strain AVO1, active compounds read low",0.807 (active)
same,normalized growth,"locus YOL136C, strain PFK27, active compounds read low",0.165 (active)
same,normalized growth,"locus YOR061W, strain CKA2, active compounds read low",0.217 (active)
same,normalized growth,"locus YOR119C, strain RIO1, active compounds read low",0.325 (active)
same,normalized growth,"locus YOR231W, strain MKK1, active compounds read low",0.211 (active)
same,normalized growth,"locus YOR329C, strain SCD5, active compounds read low",0.88 (active)
same,normalized growth,"locus YPL031C, strain PHO85, active compounds read low",0.21 (active)
same,normalized growth,"locus YPL153C, strain RAD53, active compounds read low",0.16 (active)
same,normalized growth,"locus YPL204W, strain HRR25, active compounds read low",0.202 (active)
same,normalized growth,"locus YPL209C, strain IPL1, active compounds read low",0.872 (active)
same,normalized growth,"locus YPL256C, strain CLN2, active compounds read low",0.393 (active)
same,normalized growth,"locus YPR025C, strain CCL1, active compounds read low",0.881 (active)
same,normalized growth,"locus YPR106W, strain ISR1, active compounds read low",0.934
same,normalized growth,"locus YPR111W, strain DBF20, active compounds read low",0.913
same,normalized growth,"strain NNK1, active compounds read low",0.921
same,normalized growth,"strain TSCII, active compounds read low",0.706 (active)
